Potency data for 40 compounds are collected here from PubChem BioAssay AID1347142 (National Center for Advancing Translational Sciences (NCATS), 2019).

Inconclusive results are not listed. Active and inactive are the calls of the source. Calls follow the shape of the dose curve; as a rule, active = well fitted inhibition curve with a large enough effect; inconclusive = small, poorly fitted or top-dose-only effect; inactive = no such curve, though single readings can be large or run the other way.
Also: nearly all actives have a fitted effect of over 80% in size.
Potency is read from the fitted curve at half-maximal effect.

For the assay, the target named is N-terminal Xaa-Pro-Lys N-methyltransferase 1 (Homo sapiens) (UniProt Q9BV86). In words: qHTS Assay for Inhibitors of N-terminal methyltransferase 1 (NTMT1): ThioGlo3 Assay Confirmatory Screen, Round 1. The conditions noted are these: NTMT1 SAHH-coupled ThioGlo3 fluorescence, 30 min; series mostly up to 56.8 µM. The text has this: Assay Submitter (PI): Rong Huang Ph.D, Purdue University, West Lafayette, IN 47907 The N-terminal methytransferase 1 is the first methyltransferase that methylates protein alpha-N-amines and plays an important role in regulating cell mitosis, chromatin interactions and DNA repair. It is observed to be over-expressed in various cancer patient tissues like malignant melanoma and colorectal cancer tissues. Knockdown of NTMT1 in cancer cells causes cell mitotic defects and enhances sensitivity to DNA damaging chemotherapeutics. […] These critical cellular processes in which NTMT1 is implicated, coupled with emerging links to cellular dysfunction, strengthen the inference that NTMT1 is a compelling novel anticancer target. Progress have been made in understanding the molecular properties of NTMT1 and the biological consequences of protein alpha-N-terminal methylation, but there are no specific small molecule probes available for NTMT1 to fully characterize its MTase activity. To address this unmet need, a panel of assay is created and established to enable quantitative high-throughput screening (qHTS) for novel, potent, and selective small molecule NTMT1 inhibitors. Two orthogonal qHTS that use different reagents (ThioGlo vs. MTaseGlo) are developed for primary robotic screening against the NCATS chemical library of more than 400,000 small molecules. Identified inhibitors are reacquired, validated, and further characterized. […] Early Translation Branch (ETB) National Center for Advancing Translational Sciences (NCATS) National Institute of Health (NIH)
Chain of N-terminal Xaa-Pro-Lys N-methyltransferase 1 (Homo sapiens) (Q9BV86 whole entry, looked up): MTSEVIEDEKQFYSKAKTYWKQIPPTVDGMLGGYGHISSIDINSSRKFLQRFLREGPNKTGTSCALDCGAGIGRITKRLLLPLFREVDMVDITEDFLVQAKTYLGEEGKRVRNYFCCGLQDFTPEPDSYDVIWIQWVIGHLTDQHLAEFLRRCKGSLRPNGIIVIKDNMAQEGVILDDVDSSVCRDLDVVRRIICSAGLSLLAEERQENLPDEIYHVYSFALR
Materials: NTMT1 enzyme, substrate SPKRIA, control peptide RCC1-6 is provided by the Huang laboratory. ThioGlo3 Assay: In brief, 125nM NTMT1 enzyme was dispensed into a 1536-well assay plate with Aurora Discovery BioRAPTR Flying Reagent Dispenser (FRD, Beckton-Dickenson). Compounds (at various concentration) or 1uM RCC1-6 (SPKRIA) control were transferred to the assay plate using the Kalypsys 1536-pintool apparatus. After 1 min of room temperature incubation, 1uL of substrate (100uM SAM, 10uM SAHH, 15uM ThioGlo3) was added to the wells bringing the final assay volume to 4uL. Initial (background) fluorescence readout (EX: 340nm, EM: 450nm) was then detected using the PerkinElmer ViewLux microplate imager and a final fluorescence readout was taken after 30 min of room temperature incubation. The data was normalized to the background fluorescence.
(Quantitative high-throughput screening tests each substance at several concentrations.)
Take `COc1cc2c(NC3CCN(CC4CCCCC4)CC3)nc(N3CCCCC3)nc2cc1OCCCN1CCCCC1`: the Potency is 17.1 µM (active).

As to `Nc1nc2c(ncn2[C@@H]2O[C@H](CO)[C@@H](O)[C@H]2O)c(=O)[nH]1`, the Potency result was “inactive”.

Take `COc1cc2c(NC3CCN(C)CC3)nc(N3CCCN(C)CC3)nc2cc1OCCOCCN(C)C`: the Potency is 24.1 µM (active).

For the compound `CCN1CCN(c2nc(NC3CC3)c3cc(OC)c(OC)cc3n2)CC1`, the Potency is 24.1 µM (active).

Consider `Nc1ncnc2c1[nH]c(=O)n2C1OC(CO)C(O)C1O` (stereo not given), for which the Potency entry was “inactive”.

`Nc1ncnc2c1ncn2[C@@H]1O[C@H](COP(=O)(O)O)[C@@H](O)[C@H]1O`: the Potency entry was “inactive”.

In the case of `COc1cc2c(NC3CCN(CC4CCCCC4)CC3)nc(N3CCCCCC3)nc2cc1OCCOCCN(C)C`, the Potency is 27.1 µM (active).

For `COc1cc2nc(N3CCN(C)CC3)nc(NC(C)C)c2cc1OC`, the Potency is 21.5 µM (active).

Take `Nc1ncnc2c1ncn2[C@H]1C[C@H](O)[C@@H](CO)O1`: the Potency result was “inactive”.

`COc1cc2nc(N3CCCN(C)CC3)nc(NC3CCCCC3)c2cc1OC`: the Potency was 27.1 µM (active).

On to `Nc1ncnc2c1ncn2[C@@H]1O[C@H](CO)[C@@H](O)[C@@H]1O`, for which the Potency entry is “inactive”.

Consider `CNc1ncnc2c1ncn2[C@@H]1O[C@H](CO)[C@@H](O)[C@H]1O`, for which the Potency result is “inactive”.

In the case of `Nc1ncnc2c1ncn2[C@@H]1O[C@H](C[C@@H](N)CC[C@H](N)C(=O)O)[C@@H](O)[C@H]1O`, the Potency entry is “inactive”.

`COc1cc2nc(NC3CCN(Cc4ccccc4)CC3)nc(N3CCCN(C)CC3)c2cc1OC`: the Potency is 24.1 µM (active).

With `C=C1OC(CO)(n2cnc3c(N)ncnc32)C(O)C1O` (stereo not given), the Potency entry was “inactive”.

For the compound `COc1cc2c(NC3CCN(C(C)C)CC3)nc(N3CCCN(C)CC3)nc2cc1OCCOCCN1CCCC1`, the Potency is 27.1 µM (active).

`C[S+](CCC(N)C(=O)O)CC1O[C@@H](n2cnc3c(N)ncnc32)C(O)C1O` (stereo not given in full): the Potency result was “inactive”.

As to `COc1cc2c(NC3CCN(C4CCCCC4)CC3)nc(N3CCCCC3)nc2cc1OCCOCCN(C)C`, the Potency was 24.1 µM (active).

With `CCNc1nc(N2CCCN(C)CC2)nc2cc(OC)c(OC)cc12`, the Potency was 34.1 µM (active).

On to `NC[C@H]1O[C@@H](n2cnc3c(N)ncnc32)[C@H](O)[C@@H]1O`, for which the Potency entry was “inactive”.

For `O=c1[nH]cnc2c1ncn2[C@@H]1O[C@H](CO)[C@@H](O)[C@H]1O`, the Potency entry was “inactive”.

On to `COc1cc2nc(N3CCCN(C)CC3)nc(NC(C)C)c2cc1OC`, for which the Potency is 24.1 µM (active).

Turning to `COc1cc2nc(N3CCN(C(N)=O)CC3)nc(NC3CC3)c2cc1OC`, the Potency was 27.1 µM (active).

For the compound `CSc1nc(N)c2ncn([C@@H]3O[C@H](COP(=O)(O)OP(=O)(O)OP(=O)(O)O)[C@@H](O)[C@H]3O)c2n1`, the Potency result is “inactive”.

In the case of `OCC1OC(n2cnc3c(=S)nc[nH]c32)C(O)C1O` (stereo not given), the Potency was 13.6 µM (active).

Regarding `COc1cc2nc(N3CCCN(C)CC3)nc(NC3CCN(Cc4ccccc4)CC3)c2cc1OC`, the Potency is 27.1 µM (active).

Turning to `OC[C@H]1O[C@@H](n2cnc3c(NC4CCCCC4)ncnc32)[C@H](O)[C@@H]1O`, the Potency result was “inactive”.

Regarding `COc1cc2c(NC3CCN(C)CC3)nc(N3CCCN(C)CC3)nc2cc1O`, the Potency was 24.1 µM (active).

On to `COc1cc2c(NC3CCN(C)CC3)nc(N3CCCCC3)nc2cc1OCCOCCN(C)C`, for which the Potency was 24.1 µM (active).

`COc1cc2c(NC3CCN(C)CC3)nc(N3CCCN(C)CC3)nc2cc1OCCCC(C)C`: the Potency was 24.1 µM (active).

On to `COC1C(CO)OC(n2cnc3c(=O)[nH]cnc32)C1O` (stereo not given), for which the Potency result is “inactive”.

Turning to `COc1cc2nc(NC3CCN(C)CC3)nc(NC3CCN(C)CC3)c2cc1OC`, the Potency was 27.1 µM (active).

As for `COc1cc2nc(N3CCOCC3)nc(NC(C)C)c2cc1OC`, the Potency is 24.1 µM (active).

Take `Nc1ncnc2c1ncn2[C@H]1O[C@H](CO)[C@@H](O)[C@@H]1O`: the Potency result is “inactive”.

`COc1cc2nc(N3CC[C@@H](N(C)C)C3)nc(NC3CC3)c2cc1OC`: the Potency entry was “inactive”.

Regarding `CNC(=O)[C@H]1O[C@H](n2cnc3c(NCc4cccc(I)c4)nc(Cl)nc32)[C@@H](O)[C@@H]1O`, the Potency result is “inactive”.

As for `COc1cc2nc(N3CCCN(C)CC3)nc(N3CCN(C)CC3)c2cc1OC`, the Potency was 8.57 µM (active).

In the case of `COc1cc2c(NC3CCN(C4CCCCC4)CC3)nc(N3CCCN(C(C)C)CC3)nc2cc1OCCCN1CCCCC1`, the Potency is 24.1 µM (active).

For the compound `CC(C)(COP(=O)(O)OP(=O)(O)OC[C@H]1O[C@@H](n2cnc3c(N)ncnc32)[C@H](O)[C@@H]1OP(=O)(O)O)[C@H](O)C(=O)NCCC(=O)NCCS`, the Potency entry is “inactive”.

Regarding `CNc1nc(N2CCCN(C)CC2)nc2cc(OC)c(OC)cc12`, the Potency was 27.1 µM (active).
